Measurements as given in PubChem BioAssay AID624330 (Southern Research Specialized Biocontainment Screening …, 2012).
Among all 340,000 compounds or so, about 2,100 (0.62%) were called active.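 How the source made its calls: active means first-screen hits whose inhibition reached a set limit at any dose in the follow-up dose series; inconclusive means inhibition above the set first-screen limit but never retested; inactive means the rest.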 Not all results are given here. Results with a measured potency or affinity are listed apart.

These compounds were tested against Rac GTPase-activating protein 1 (Homo sapiens) (UniProt Q9H0H5) (assay: blockers of MgcRacGAP-driven Rac1 GTP hydrolysis – biochemical, ADP Hunter fluorescence, primary and confirmatory, confirmation (AID 624330;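 further: fluorescence reports GDP produced by GAP-driven GTP hydrolysis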)). Settings: MgcRacGAP-stimulated Rac1 GTP hydrolysis, at 30 µM, stronger effect = higher value, GST-tagged Rac1 F28L mutant substrate.
Chain of Rac GTPase-activating protein 1 (Homo sapiens) (Q9H0H5 whole entry, looked up): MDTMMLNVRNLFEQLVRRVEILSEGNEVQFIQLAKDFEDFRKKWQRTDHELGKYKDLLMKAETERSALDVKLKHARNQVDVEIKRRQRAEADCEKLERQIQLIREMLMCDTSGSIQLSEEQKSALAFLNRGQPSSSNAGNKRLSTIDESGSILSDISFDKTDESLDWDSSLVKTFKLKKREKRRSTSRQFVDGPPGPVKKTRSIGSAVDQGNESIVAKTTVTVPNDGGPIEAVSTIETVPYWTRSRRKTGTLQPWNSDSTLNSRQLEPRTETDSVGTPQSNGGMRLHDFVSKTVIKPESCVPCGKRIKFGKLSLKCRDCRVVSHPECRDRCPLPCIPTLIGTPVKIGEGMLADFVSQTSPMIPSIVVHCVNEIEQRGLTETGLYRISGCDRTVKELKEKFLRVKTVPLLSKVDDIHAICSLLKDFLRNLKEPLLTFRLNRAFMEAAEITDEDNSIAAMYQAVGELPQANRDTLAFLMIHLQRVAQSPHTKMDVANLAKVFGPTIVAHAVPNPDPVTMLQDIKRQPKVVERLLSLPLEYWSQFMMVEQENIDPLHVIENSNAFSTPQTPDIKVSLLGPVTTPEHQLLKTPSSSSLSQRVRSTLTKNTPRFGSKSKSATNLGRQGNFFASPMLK

inhibition, inactive:
COc1ccc(CCNS(=O)(=O)c2cn(C)c(=O)n(C)c2=O)cc1OC -1.5%
CCc1ccccc1NC(=O)NCc1ccccn1 7.56%
Cc1ccc(C)c2c1cc(C)c1nnc(SCC(=O)Nc3nc4c(s3)CCCC4)n12 6.82%
CN(C)c1ccc(/C=C2\CCCCC2=O)cc1 22%
CN(C)c1ccc(/C=C/c2nc3ccccc3c(=O)n2-c2ccc(C(=O)O)cc2)cc1 21.8%
CCOC(=O)C1=NN(c2ccccc2)C(=O)/C1=C\c1ccc(N(C)C)cc1 14.6%
CN(C)c1ccc(/C=C2\SC(=O)N(CC(O)Cn3c4ccccc4c4ccccc43)C2=O)cc1 (stereo not given) 9.97%
CC1=NN(c2cccc(F)c2)C(=O)/C1=C/c1ccc(N(C)C)cc1 4.18%
CC(=O)N1/C(=C/c2ccc(N(C)C)cc2)C(=O)c2ccccc21 10.6%
CCOC(=O)CC1=NN(c2ccccc2)C(=O)/C1=C\c1ccc(N(C)C)cc1 12%
CN(C)c1ccc(/C=C2\CCCc3c2nc2ccccc2c3C(=O)O)cc1 28.8%
Cc1ccc(/C=C/C(=O)OCC(=O)NCCN2C(=O)CSC2=O)o1 5.03%
Cc1nc(CNC(=O)C2CCC(=O)N(CCc3ccc(Cl)cc3)C2)sc1C (stereo not given) 10.8%
COc1cc(/C=N/Nc2nc(Nc3ccccc3)nc(N3CCOCC3)n2)ccc1OC(=O)c1ccco1 8.66%
CN(C)c1ccc(-c2n(C)c3ccccc3[n+]2C)cc1 3.74%
CN(c1ccc(Cl)cc1)c1cc(=O)n(C)c2ccccc12 -1.02%
Cc1ccc(NC(=O)c2cccc(Oc3ccc([N+](=O)[O-])cc3)c2)c(C(=O)O)c1 7.38%
O=C(Nc1ccc([N+](=O)[O-])cc1)c1cccc([N+](=O)[O-])c1 16.6%
Cc1cc(NC(=O)CN2C(=O)NC(C)(CC(C)C)C2=O)no1 (stereo not given) 3.59%
COc1ccc(C(=O)O)cc1NC(=S)NC(=O)/C=C/c1ccc(C(C)C)cc1 14.7%
COC(=O)c1cc(=O)n(Cc2cccs2)c(=NCc2cccs2)s1 3.47%
CCOC(CN=c1nc(N(C)C)ss1)OCC 30.1%
Cc1cc(C2(O)C(=O)Nc3ccccc32)ccc1F (stereo not given) -6.52%
COc1cccc(-c2cc(C(F)(F)F)n3nc(C(=O)Nc4c(C)n(C)n(-c5ccccc5)c4=O)cc3n2)c1 7.24%
O=C(Nc1ccccc1Cl)c1ccc(C(=O)Nc2ccccc2Cl)cc1 3.72%
O=C(Nc1ccccc1Cl)Nc1ccccc1Cl 10.3%
Cc1n[nH]c(C)c1N1C(=O)c2cccc3cc(Br)cc(c23)C1=O 15.9%
O=C(N/N=C/c1ccc(F)cc1)c1ccccc1 5.65%
O=C(N/N=C/c1ccccc1)c1ccc(-c2ccccc2)cc1 5.75%
O=C(NCc1ccccc1)C1Cc2ccccc2CN1C(=O)c1ccco1 (stereo not given) 6.98%
COc1cc(/C=N/O)cc(Br)c1OCc1ccc(Cl)cc1 0.88%
CCCCN(C(=O)Cn1nnc2ccccc21)C(C(=O)NCCOC)c1cccs1 (stereo not given) 9.34%
O=C(O)c1ccccc1Nc1ccc([N+](=O)[O-])c2nonc12 5.2%
O=[N+]([O-])c1ccc(O)c2cccnc12 5.34%
CS(=O)(=O)c1ccc(C(=O)Nc2ccc(S(=O)(=O)N3CCCCC3)cc2)cc1 3.97%
Nc1nc2ccc([N+](=O)[O-])cc2[nH]1 0.04%
O=c1[nH]c2cc([N+](=O)[O-])ccc2c2ccccc12 2.35%
O=C1N(C2CCCC2)C[C@@H]2C[C@@H](c3cn[nH]c3-c3ccc(Cl)cc3)N3CCC[C@@]123 7.84%
COc1ccc(CN2C3CCC2CC(NC(=O)c2cc(OC)c(OC)c(OC)c2)C3)cc1 (stereo not given) 9.16%
Cc1ccc(S(=O)(=O)N(C)CC(=O)Nc2ncccc2C)cc1 -0.45%
CCCNC(=S)N1CC2(C)CN(C(=O)C(=O)OC)CC(C)(C1)C2=O 2.02%
CC(=O)N(c1ccccc1)c1nnc(-c2cnc(C)cn2)s1 -6.48%
CC(=O)Oc1ccc2c3c(c(=O)oc2c1C)CCCC3 4.5%
Cc1c(O)ccc2c3c(c(=O)oc12)CCC(C)C3 (stereo not given) 29.3%
CCOC(=O)CSc1nc2c(sc(=S)n2-c2ccccc2OC)c(=O)n1-c1ccccc1OC 3.56%
COc1cc(C(C)=O)ccc1OCC(O)CNCC(O)c1ccccc1 (stereo not given) 20.6%
COc1ccc(CCN(C)CC(O)COc2ccc(C(C)=O)cc2OC)cc1OC (stereo not given) 16.6%
CC(=O)Nc1ccc(CN2CCCC(CCC(=O)NCc3ccccc3F)C2)cc1 (stereo not given) 3.48%
CCN1CCN(CCNC(=O)C2CCCN(Cc3nc(-c4cccc(Cl)c4)oc3C)C2)CC1 (stereo not given) 5.46%
O=C(c1cccs1)N1CCN(Cc2ccccc2)CC1 7.61%
O=C(c1cccc(Cl)c1)N1CCN(Cc2ccc3c(c2)OCO3)CC1 7.04%
O=C(c1cccc(C(=O)N2CCN(Cc3ccccc3)CC2)c1)N1CCN(Cc2ccccc2)CC1 9.35%
O=C(c1cccs1)N1CCN(Cc2cccnc2)CC1 30.4%
CCSc1nnc(-c2cccc(S(=O)(=O)N(C)C)c2)n1-c1cc(OC)ccc1OC 1.21%
Cc1ccc(OCCCC(=O)N(C)CC(=O)Nc2ccccc2Cl)cc1 2.87%
CC(C)[C@H](NC(=O)c1ccco1)C(=O)Nc1ccc(N2CCCCCC2)cc1 9.75%
O=C(c1ccccc1)c1c[nH]c(C(=O)NCc2cccnc2)c1 -1.95%
COc1ccc2c(c1)CCc1c(C(=O)N(C)c3ccccc3)noc1-2 7.96%
Cc1sccc1/C=N/NC(=O)c1ccco1 3.82%
Cc1ccsc1/C=C(\C#N)C(=O)NCc1ccco1 2.06%
